Laboratory results published in PubChem BioAssay (EPA / NIEHS).
Where “and” joins values, the source holds several entries; their conditions need not be identical. Identical values can stand only once. Records with an inconclusive call do not appear. Some structures have more than one record in an assay (separate samples or runs), and their calls can disagree. Calls of active or inactive are those of the source. The calls were made as follows, unless noted: active = hit-call score of the fitted dose curve at least 0.9, where 1 is the maximum; inactive = score below 0.9.

Experiments:
[1] = read-out: Collagen I, COL1A1 (gene 1277); experiment: BSK_MyoF_CollagenI: BioMAP Diversity Plus: MyoF Assay for Collagen I Biomarker Activity (AID 2284238); conditions: primary human lung fibroblasts
Summary of the method: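 Multiplexed primary human lung fibroblast system; Collagen I measured by ELISA at 24 h post-dose. Increases are referenced to DMSO.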

[2] = read-out: Collagen III, COL3A1 (gene 1281); experiment: BSK_MyoF_CollagenIII: BioMAP Diversity Plus: MyoF Assay for Collagen III Biomarker Activity (AID 2284239); conditions: primary human lung fibroblasts
Summary of the method: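 Compounds are added to primary human lung fibroblasts and left for 24 hours. Collagen III is then quantified by ELISA. Analysis takes DMSO as baseline and fits increases in signal.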

[3] = read-out: Interleukin 17F (IL17F), IL17F (gene 112744); experiment: BSK_BT_xIL17F: BioMAP Diversity Plus: BT Assay for Interleukin 17F (IL17F) Biomarker Activity (AID 2284243); conditions: primary human B cells with PBMC
Summary of the method: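 Measures secreted IL-17F from a human B cell plus PBMC co-culture at 24 h post-dose by Luminex xMAP, with DMSO defining baseline activity.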

[4] = read-out: Actin alpha 1 (ACTA1), ACTA1 (gene 58); experiment: BSK_MyoF_ACTA1: BioMAP Diversity Plus: MyoF Assay for Actin alpha 1 (ACTA1) Biomarker Activity (AID 2284244); conditions: primary human lung fibroblasts
Summary of the method: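 Measured by ELISA: alpha-smooth muscle actin in human primary lung fibroblasts 24 h after dosing, with DMSO as baseline and upward signal change as the fitted direction.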

[5] = read-out: Interleukin 2 (IL2), IL2 (gene 3558); experiment: BSK_BT_xIL2: BioMAP Diversity Plus: BT Assay for Interleukin 2 (IL2) Biomarker Activity (AID 2284245); conditions: primary human B cells with PBMC
Summary of the method: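 Secreted interleukin-2 from human B cell/PBMC co-cultures, measured 24 h post-dosing by Luminex multiplex immunoassay. Upward-direction curve fitting against DMSO baseline.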

[6] = read-out: Basic fibroblast growth factor (bFGF), FGF2 (gene 2247); experiment: BSK_MyoF_bFGF: BioMAP Diversity Plus: MyoF Assay for Basic fibroblast growth factor (bFGF) Biomarker Activity (AID 2284246); conditions: primary human lung fibroblasts
Summary of the method: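 In this multiplexed cell system, lung fibroblasts (human primary) receive test chemical for 24 h before ELISA detection of bFGF; DMSO defines baseline and the analysis direction is positive.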

[7] = read-out: Collagen IV, COL4A1 (gene 1282); experiment: BSK_MyoF_CollagenIV: BioMAP Diversity Plus: MyoF Assay for Collagen IV Biomarker Activity (AID 2284247); conditions: primary human lung fibroblasts
Summary of the method: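 Activity is scored as a signal increase over DMSO in an ELISA for Collagen IV, measured on human lung fibroblasts at 24 h after chemical treatment. Cytotoxicity is checked in parallel cultures by sulforhodamine B total-protein staining.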

[8] = read-out: Plasminogen activator inhibitor-1 (PAI1), SERPINE1 (gene 5054); experiment: BSK_MyoF_PAI1: BioMAP Diversity Plus: MyoF Assay for Plasminogen activator inhibitor-1 (PAI1) Biomarker Activity (AID 2284256); conditions: primary human lung fibroblasts
Summary of the method: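 Activity reflects increased PAI-1, determined by ELISA and compared with DMSO, in human lung fibroblasts treated for 24 h.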

Decorin, DCN (gene 1634) = experiment: BSK_MyoF_Decorin: BioMAP Diversity Plus: MyoF Assay for Decorin Biomarker Activity (AID 2284265); conditions: primary human lung fibroblasts
Summary of the method: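 Lung fibroblast cultures, 24 h chemical exposure. Decorin by ELISA, positive fitting direction, DMSO baseline.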

[9] = BSK_MyoF_SRB: Viability Assessment in the BioMAP Diversity Plus: MyoF Assay (AID 2284267); conditions: primary human lung fibroblasts;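 also: total protein by SRB absorbance in parallel cultures as cytotoxicity measure; cells assessed 24 h after compound addition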
Summary of the method: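 Cytotoxicity in primary human lung fibroblasts is gauged by SRB total-protein staining 24 h after dosing, with DMSO as the negative control.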

[10] = read-out: Monokine induced gamma interferon (MIG), CXCL9 (gene 4283); experiment: BSK_KF3CT_MIG: BioMAP Diversity Plus: KF3CT Assay for Monokine induced gamma interferon (MIG) Biomarker Activity (AID 2284248); conditions: primary human keratinocytes with fibroblasts
Summary of the method: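 The assay uses a co-culture of human keratinocytes and foreskin fibroblasts. Measurement occurs 24 hours after dosing, with MIG detected by ELISA and the DMSO control as baseline.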

[11] = read-out: Collagen I, COL1A1 (gene 1277); experiment: BSK_hDFCGF_CollagenI: BioMAP Diversity Plus: hDFCGF Assay for Collagen I Biomarker Activity (AID 2284250); conditions: primary human foreskin fibroblasts
Summary of the method: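 Cells were primary human foreskin fibroblasts treated for 24 h. Collagen I levels were then determined by ELISA and compared against DMSO controls.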

[12] = read-out: Interferon-inducible T-cell alpha chemoattractant (ITAC), CXCL11 (gene 6373); experiment: BSK_hDFCGF_ITAC: BioMAP Diversity Plus: hDFCGF Assay for Interferon-inducible T-cell alpha chemoattractant (ITAC) Biomarker Activity (AID 2284251); conditions: primary human foreskin fibroblasts
Summary of the method: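 Primary human foreskin fibroblasts (hDFCGF system) treated for 24 h; I-TAC quantified by ELISA. Gain-direction fitting versus DMSO; parallel SRB staining of total protein flagged overt cytotoxicity.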

[13] = read-out: Plasminogen activator inhibitor-1 (PAI1), SERPINE1 (gene 5054); experiment: BSK_KF3CT_PAI1: BioMAP Diversity Plus: KF3CT Assay for Plasminogen activator inhibitor-1 (PAI1) Biomarker Activity (AID 2284252); conditions: primary human keratinocytes with fibroblasts
Summary of the method: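 Signal is PAI-1 detected by ELISA in a human skin-derived keratinocyte/fibroblast co-culture, 24 h after dosing; DMSO served as negative control and baseline.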

[14] = read-out: Interleukin-8 (IL8), CXCL8 (gene 3576); experiment: BSK_KF3CT_IL8: BioMAP Diversity Plus: KF3CT Assay for Interleukin-8 (IL8) Biomarker Activity (AID 2284254); conditions: primary human keratinocytes with fibroblasts
Summary of the method: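 ELISA detection of IL-8 from a human skin co-culture, keratinocytes with foreskin fibroblasts, at 24 h following chemical exposure, with gain of signal scored against DMSO controls.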

[15] = CCTE_Mundy_HCI_Cortical_NOG_NeuronCount: CCTE's Neurite Outgrowth Assay in rat cortical cells for Neuron Count, Mundy Lab (AID 2284236; active = hit-call score of the fitted dose curve at least 0.9, where 1 is the maximum;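 also: neurons counted by imaging betaIII-tubulin and Hoechst stained cortical cells; cells exposed to compound for about 48 hours before fixation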)
Summary of the method: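 Read-out: neuron number by high-content imaging of betaIII-tubulin (Alexa Fluor-488) and Hoechst-labelled rat primary cortical cells.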

[16] = CCTE_Mundy_HCI_Cortical_NOG_BPCount: CCTE's Neurite Outgrowth Assay in rat cortical cells for Branch Point Count, Mundy Lab (AID 2284237)
Summary of the method: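 Measured 50.33 h after dosing, this morphology endpoint uses rat primary cortical cultures labelled for betaIII-tubulin. Branch points are quantified by high-content imaging, with DMSO as negative control and baseline.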

[17] = CCTE_Mundy_HCI_hNP1_Casp3_7: CCTE's Caspase-Glo 3/7 Assay in human neuroprogenitor cells for Apoptosis, Mundy Lab (AID 2284240)
Summary of the method: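 Luminescent caspase-3/7 readout, 26.5 h post-dose, in human neural progenitor cells from WA09 embryonic stem cells. Cells grew 40–44 h at 37 °C, 5% CO2 before chemical addition. Activity analysed as signal increase over DMSO baseline.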

[18] = CCTE_Mundy_HCI_hNP1_CellTiter: CCTE's Cell Titer-Glo 2 Assay in human neuroprogenitor cells for Viability, Mundy Lab (AID 2284241; active = hit-call score of the fitted dose curve at least 0.9, where 1 is the maximum;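 as to AC50: a hit is a drop in ATP luminescence versus DMSO meaning reduced viability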)
Summary of the method: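 Viability read as luminescent ATP content (CellTiter-Glo, 30 min room temperature) twenty-four hours after dosing, relative to DMSO. Cells: WA09-derived hNP1 neuroprogenitors on poly-L-ornithine/laminin, plated 40 to 44 hours before chemical.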

[19] = CCTE_Mundy_HCI_Cortical_Synap_Neur_Matur_NeuronCount: CCTE's Synaptogenesis and Neurite Maturation Assay in rat cortical cells for Neuron Count, Mundy Lab (AID 2284242; active = hit-call score of the fitted dose curve at least 0.9, where 1 is the maximum)
Summary of the method: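 Imaging-based neuron count in rat cortical cultures after chemical exposure from DIV 7 to DIV 12, with AraC added at DIV 5. Activity is fitted relative to DMSO.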

Measured: AC50

c1ccc2c(c1)ccc1cc3c(ccc4ccccc43)cc12
inactive: [1] | [2] | [3] | [4] | [5] | [6] | [7] | [8] | Decorin, DCN (gene 1634) | [9]
active: [5] 0.0436 µM

Nc1ccc(N)c(Cl)c1
active: [10] 12.3 µM | [11] 26.7 µM | [12] 23.4 µM and 22.6 µM | [13] 13.1 µM and 26.5 µM
inactive: [10] | [11] | [14]

CCO[Si](CCCN=C=O)(OCC)OCC
inactive: [1] | [2] | [3] | [4] | [5] | [6] | [7] | [8] | Decorin, DCN (gene 1634) | [9]

CO[Si](OC)(OC)c1ccccc1
inactive: [10] | [11] | [12] | [13] | [14]

CCCCC(CC)COC(=O)c1ccccc1O (stereo not given)
active: [1] 14.5 µM
inactive: [2] | [3] | [4] | [5] | [6] | [7] | [8] | Decorin, DCN (gene 1634) | [9]

COCc1c(C(C)C)nc(C(C)C)c(/C=C/[C@@H](O)C[C@@H](O)CC(=O)O)c1-c1ccc(F)cc1
inactive: [6] | [7] | Decorin, DCN (gene 1634)
active: [1] 9.2 µM | [2] 0.867 µM | [3] 0.57 µM | [4] 0.0484 µM | [5] 0.58 µM | [8] 0.15 µM

C=CC=CC=CCCCCC
active: [3] 7.28 µM
inactive: [1] | [2] | [4] | [5] | [6] | [7] | [8] | Decorin, DCN (gene 1634) | [9]

CC1(C)S[C@@H]2[C@H](NC(=O)COc3ccccc3)C(=O)N2[C@H]1C(=O)O
inactive: [15] | [16] | [17]

O=C(Nc1ccccc1SSc1ccccc1NC(=O)c1ccccc1)c1ccccc1
active: [3] 9.15 µM
inactive: [1] | [2] | [4] | [6] | [7] | [8] | Decorin, DCN (gene 1634) | [9]

CCOC(=O)c1ccccc1C(=C1C=C(Br)C(=O)C(Br)=C1)c1cc(Br)c(O)c(Br)c1
inactive: [14]
active: [10] 4.3 µM and 3.96 µM | [11] 3.27 µM | [12] 4.39 µM and 4.49 µM | [13] 3.18 µM and 3.06 µM

Nc1ncn([C@@H]2O[C@H](CO)[C@@H](O)[C@H]2O)c(=O)n1
active: [17] 5.45 µM | [18] 2.78 µM
inactive: [15] | [16] | [18] | [19]

C=CCOCC(O)CCl (stereo not given)
inactive: [1] | [2] | [3] | [4] | [5] | [6] | [7] | [8] | Decorin, DCN (gene 1634) | [9]

O=C(c1ccc(O)cc1)c1ccc(O)cc1O
inactive: [10] | [11] | [12] | [13] | [14]

S=C(NC1CCCCC1)NC1CCCCC1
inactive: [1] | [2] | [3] | [4] | [6] | [7] | [8] | Decorin, DCN (gene 1634) | [9]
active: [5] 27.6 µM

CCCCCCCCc1ccc(Nc2ccc(CCCCCCCC)cc2)cc1
inactive: [1] | [2] | [3] | [4] | [5] | [6] | [7] | [8] | Decorin, DCN (gene 1634) | [9]

CCCCCCCCCCCCCCCC[N+](C)(C)CC
active: [1] 0.64 µM | [2] 0.967 µM | [3] 2.28 µM | [4] 0.757 µM | [5] 1.26 µM | [6] 8.45 µM | [7] 3.25 µM | [8] 2.65 µM | Decorin, DCN (gene 1634) 5.5 µM | [9] 1.39 µM

c1ccc2c(c1)ccc1ncccc12
active: [3] 20 µM
inactive: [1] | [2] | [4] | [5] | [6] | [7] | [8] | Decorin, DCN (gene 1634) | [9]

COc1ccc2nc(N)sc2c1
inactive: [1] | [2] | [3] | [4] | [5] | [6] | [7] | [8] | Decorin, DCN (gene 1634) | [9]

CN1C(=O)N(C)C(O)C1O (stereo not given)
inactive: [10] | [11] | [12] | [13] | [14]

C=CC(=O)OCC(Br)CBr (stereo not given)
active: [1] 20 µM | [2] 32.7 µM | [3] 15.4 µM | [4] 20 µM | [5] 24.5 µM | [6] 37.5 µM | [7] 3.97 µM | [8] 7.93 µM | [9] 20 µM
inactive: Decorin, DCN (gene 1634)
